Results filed as inconclusive are left out. For some of these results: Entries with a potency or affinity are not part of this list. Active and inactive are the calls of the source.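 Rule for the calls, unless noted: active = luciferase signal above three times the same-plate solvent-only control wells; inactive = the rest.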
Columns and labels:
[1] = polyglutamine-triggered caspase-3 activation inhibitors, cell-based (AID 1583); details: polyglutamine-induced caspase-3 activation, cell assay; stronger effect = higher value;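 tested at 10 µM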
[2] = suppressors of polyQ aggregation in yeast, 75Q-TubU reporter (AID 1593); details: Yeast 75Q polyglutamine aggregation reporter
[3] = rescue of polyQ-huntingtin neuronal dysfunction in worms, whole organism, C. elegans mechanosensory neurons, N-terminal huntingtin (AID 1599); details: touch response, stronger effect = higher value
[4] = inhibitors of mitochondrial cytochrome c release, biochemical, purified mitochondria (AID 1603); details: stronger effect = lower value;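 note: mouse liver mitochondria challenged with calcium chloride; signal normalized to the plate average as 100%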
[5] = inhibitors of polyQ protein aggregation (AID 1604); details: polyglutamine-induced protein aggregation inhibition assay; stronger effect = higher value; tested at 2.5 µM
[6] = enhancers of glutamate uptake in motor neurons, MN-1 cell line (AID 1612); details: MN-1 motor neuron cells, stronger effect = higher value;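 note: tested at 1 µM final; 0% = mean of DMSO vehicle wells on each plate; positive means more glutamate uptake than control and negative means less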
[7] = reducers of polyQ inclusions in PC12 cells, cell-based, NGF-treated PC12, GFPQ80 (AID 1614); details: PC12 NGF-treated GFP-polyQ80 inclusion reduction;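 note: lower means fewer inclusions and 0 means no inclusions at all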
[8] = suppressors of polyglutamine aggregation in yeast, 75Q-TubH (AID 1616); details: S. cerevisiae 75Q-TubH polyglutamine aggregation suppression; stronger effect = higher value
[9] = biological target: ATP-dependent translocase ABCB1 (Homo sapiens) (UniProt P08183); experiment: MDR1 (ABCB1) efflux transporter inhibition, cell-based (AID 377; in the data active = fluorescence slope change above about 50%); details: MDR1-expressing cells, fluorescent substrate accumulation slope; stronger effect = higher value; concentration not given here
Chain of ATP-dependent translocase ABCB1 (Homo sapiens) (P08183 whole entry, looked up): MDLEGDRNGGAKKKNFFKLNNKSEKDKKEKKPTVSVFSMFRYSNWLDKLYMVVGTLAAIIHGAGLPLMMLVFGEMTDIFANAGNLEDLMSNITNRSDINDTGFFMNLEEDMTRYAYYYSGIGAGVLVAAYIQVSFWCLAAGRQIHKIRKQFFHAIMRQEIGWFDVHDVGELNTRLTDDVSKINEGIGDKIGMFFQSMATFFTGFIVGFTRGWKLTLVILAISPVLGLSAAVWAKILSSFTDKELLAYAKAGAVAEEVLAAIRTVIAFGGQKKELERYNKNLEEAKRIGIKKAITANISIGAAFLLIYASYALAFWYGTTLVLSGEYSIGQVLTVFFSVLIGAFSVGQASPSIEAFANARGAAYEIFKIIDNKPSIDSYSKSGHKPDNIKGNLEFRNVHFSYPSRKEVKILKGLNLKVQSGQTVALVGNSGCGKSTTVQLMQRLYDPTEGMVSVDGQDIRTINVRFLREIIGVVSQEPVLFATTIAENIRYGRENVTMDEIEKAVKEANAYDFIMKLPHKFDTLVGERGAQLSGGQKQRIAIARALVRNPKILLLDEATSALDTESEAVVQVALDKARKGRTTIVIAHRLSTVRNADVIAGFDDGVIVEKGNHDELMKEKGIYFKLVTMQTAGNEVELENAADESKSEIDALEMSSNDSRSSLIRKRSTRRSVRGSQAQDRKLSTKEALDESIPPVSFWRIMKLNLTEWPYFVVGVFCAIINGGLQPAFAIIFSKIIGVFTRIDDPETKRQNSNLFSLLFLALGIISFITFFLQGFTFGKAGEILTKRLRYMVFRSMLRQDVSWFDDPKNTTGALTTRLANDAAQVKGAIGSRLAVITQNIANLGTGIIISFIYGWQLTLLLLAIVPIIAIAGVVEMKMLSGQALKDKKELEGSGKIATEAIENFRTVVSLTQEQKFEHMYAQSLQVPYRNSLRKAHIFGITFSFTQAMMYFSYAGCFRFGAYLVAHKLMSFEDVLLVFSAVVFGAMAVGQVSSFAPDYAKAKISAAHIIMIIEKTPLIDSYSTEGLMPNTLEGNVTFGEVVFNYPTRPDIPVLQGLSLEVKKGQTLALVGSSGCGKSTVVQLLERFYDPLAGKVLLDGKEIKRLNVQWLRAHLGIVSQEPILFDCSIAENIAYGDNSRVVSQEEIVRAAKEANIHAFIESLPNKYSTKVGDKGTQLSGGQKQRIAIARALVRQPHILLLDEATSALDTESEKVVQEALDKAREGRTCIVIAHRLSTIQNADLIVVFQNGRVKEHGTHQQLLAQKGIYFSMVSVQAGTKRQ

[10] = protection against mutant huntingtin cytotoxicity, PC12 cells, LDH release (AID 1610); details: PC12 mutant huntingtin toxicity, final LDH at 4 uM, stronger effect = lower value
[11] = hESC survival regulators, cell-based (AID 493140; call rule not given here;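 note: cells exposed to compounds for four days before counting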); details: human embryonic stem cell survival screen; stronger effect = higher value
[12] = biological target: Mitogen-activated protein kinase 7 (Homo sapiens) (UniProt Q13164); experiment: ERK5 transactivation activators in reporter cells, primary screen, cell-based, HTS (AID 1508626); details: HeLa Gal4-ERK5 transactivation, 18 h, at 5 µM, stronger effect = higher value;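 note: luciferase driven by Gal4-ERK5 fusion binding five Gal4 sites before minimal TATA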
Chain of Mitogen-activated protein kinase 7 (Homo sapiens) (Q13164 whole entry, looked up, the tested form may be a part): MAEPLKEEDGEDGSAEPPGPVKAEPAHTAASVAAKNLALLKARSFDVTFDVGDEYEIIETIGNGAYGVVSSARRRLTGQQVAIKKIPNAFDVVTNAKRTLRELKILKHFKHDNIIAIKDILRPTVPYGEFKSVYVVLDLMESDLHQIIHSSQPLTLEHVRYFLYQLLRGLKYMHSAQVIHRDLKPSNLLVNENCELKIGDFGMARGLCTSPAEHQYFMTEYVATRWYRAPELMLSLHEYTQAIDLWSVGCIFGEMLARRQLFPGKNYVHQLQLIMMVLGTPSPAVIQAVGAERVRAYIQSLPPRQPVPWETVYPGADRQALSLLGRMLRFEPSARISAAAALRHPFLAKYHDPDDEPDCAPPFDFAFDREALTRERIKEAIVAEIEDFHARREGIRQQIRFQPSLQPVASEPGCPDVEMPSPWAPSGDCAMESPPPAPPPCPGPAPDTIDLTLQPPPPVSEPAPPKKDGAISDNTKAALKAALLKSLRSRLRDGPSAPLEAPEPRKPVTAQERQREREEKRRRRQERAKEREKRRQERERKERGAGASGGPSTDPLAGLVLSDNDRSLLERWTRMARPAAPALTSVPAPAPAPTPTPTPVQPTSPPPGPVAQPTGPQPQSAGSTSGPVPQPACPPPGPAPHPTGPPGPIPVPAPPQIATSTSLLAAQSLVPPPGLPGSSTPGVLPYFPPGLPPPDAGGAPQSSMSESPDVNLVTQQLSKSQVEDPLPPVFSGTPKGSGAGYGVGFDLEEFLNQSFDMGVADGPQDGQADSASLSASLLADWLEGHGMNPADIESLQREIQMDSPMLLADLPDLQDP

[13] = liver-stage malaria parasite growth inhibition, primary screen, cell-based, HepG2, luciferase luminescence, HepG2 viability (AID 624349; in the data active = parasite load remaining mostly below about 12%, no sharp cut-off; inactive = mostly above about 10%;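 note: 100% = mean of DMSO negative control wells on the same plate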); details: P. berghei liver stage in HepG2, luciferase luminescence, concentration not given here; parasite load remaining: stronger effect = lower value; viability: measured here: HepG2 viability without parasites

SMILES | inhibition [1] | score [2] | rescue above control [3] | cytochrome c release ratio [4] | inhibition of aggregation [5] | glutamate uptake change [6] | inclusion score [7] | aggregation suppression score [8] | fluorescence slope change [9] | normalised LDH release [10] | survival [11] | luciferase signal [12] | parasite load remaining [13] | viability [13]
CN1C2CC(OC(=O)[C@H](CO)c3ccccc3)C[C@H]1CC2O (stereo not given in full) | 17.4% | 1.3 | -1.97 | 0.75 | 83.9% | 4.44% | 2 | 1.3 |  |  |  |  |  | 
CC(N)Cc1ccc2c(c1)OCO2 (stereo not given) | -14.9% | 1.01 | -3.14 | 1 | 21.1% | -7.15% | 2 | 1.15 |  |  |  |  |  | 
CNC(C)C(=O)c1ccccc1 (stereo not given) | -15.1% | 1.02 | -6.75 | 1.05 | 49.7% | -3.86% | 2 | 1.11 |  |  |  |  |  | 
CCNC(C)Cc1cccc(C(F)(F)F)c1 (stereo not given) | -12% | 1.17 | -3.67 | 0.91 | 15.7% | -14.9% | 2 | 1.24 | 23.3% (inactive) |  |  |  |  | 
CCOC(=O)C1(c2ccccc2)CCN(C)CC1 | 15% | 1.03 | 5.54 | 0.93 | 7.48% | 5.98% | 2 | 1.14 |  |  |  |  |  | 
CC[C@@H]1[C@@H](O)N2C3C[C@H]1C1C(O)[C@]4(C[C@@H]12)c1ccccc1N(C)[C@@H]34 (stereo not given in full) | 7.74% | 0.91 | -2.66 | 0.89 | -46.3% | -1.35% | 2 | 1.31 |  |  |  |  |  | 
CCCCCc1cc(O)c2c(c1)OC(C)(C)c1ccc(C)cc1-2 | 29.1% | -1.59 | 9.18 | 1.94 | -2.04% | -26.4% |  | -0.155 |  | 0.953 |  |  |  | 
NCCC(O)C(=O)N[C@@H]1C[C@H](N)[C@@H](O[C@H]2O[C@H](CN)[C@@H](O)[C@H](O)[C@H]2N)[C@H](OC2O[C@H](CO)[C@H](O)[C@H]2O)[C@H]1O (stereo not given in full) | 5.62% | 1.4 | 9.62 | 1.37 | 83.3% | 13.4% | 2 | 1.55 |  |  |  |  |  | 
O=c1ccc2cc(O[C@@H]3OC(CO)[C@@H](O)[C@@H](O)C3O)c(O)cc2o1 (stereo not given in full) |  |  |  |  |  |  |  |  |  |  | 4.42 (inactive) | 48 AU (inactive) |  | 
C[C@]12CCC3C(CC[C@@H]4C[C@H](O)CC[C@]34C)C1CCC2=O (stereo not given in full) | 61% | 0.81 | -3.82 | 0.77 | 91.7% | -9.61% |  | 0.472 |  |  |  |  |  | 
CC[C@H]1C(=O)OC[C@@H]1Cc1cncn1C |  |  |  |  |  |  |  |  |  |  |  | 84 AU (inactive) | 76.7% (inactive) | 70.2%
CN1C(=O)C(O)N=C(c2ccccc2)c2cc(Cl)ccc21 (stereo not given) | -6.64% | 1.21 | 0.82 | 0.99 | 8.84% | 4.66% | 2 | 1.05 |  |  |  |  |  | 
